Test results: PubChem BioAssay AID1159580 (chemical genetic matrix, 2015)
“And” between values parts separate entries of the source, which are not always exact repeats. Equal values may be shown once. About 2,000 (36%) of roughly 5,500 compounds were called active. Inconclusive results (about 18%) are left out. No stated cut-off is given here; in the data, active means normalized growth mostly below about 0.91 (no sharp cut-off); inconclusive means no clear call, values can overlap the other calls; inactive means mostly above about 0.92. This is one part of the list.

Experiment: chemical genetic growth profiling, strain panel (AID 1159580);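 further: tested at 20 µM; growth read once vehicle control cultures reached saturation at 30 °C; 1 = growth at the plate median or of vehicle wells; lower values mean less growth of the strain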
Details: growth OD

Measured: normalized growth

CN1CCN2c3ccccc3Cc3ccccc3C2C1 (stereo unspecified)
inactive: S. cerevisiae deletion strains, locus YJR075W, strain HOC1, hits give low values 1 and 0.97 | S. cerevisiae deletion strains, locus YKL009W, strain mrt4, hits give low values 0.999 | S. cerevisiae deletion strains, locus YKL068W, hits give low values 0.991 | S. cerevisiae deletion strains, locus YKL085W, strain MDH1 (second series), hits give low values 0.987 | S. cerevisiae deletion strains, locus YKL085W, strain MDH1, hits give low values 0.987 | S. cerevisiae deletion strains, locus YKL160W, strain elf1, hits give low values 0.989 | S. cerevisiae deletion strains, locus YKL190W, strain CNB1, hits give low values 1.02 | S. cerevisiae deletion strains, locus YKR001C, strain vps1, hits give low values 0.976 | S. cerevisiae deletion strains, locus YKR026C, strain gcn3, hits give low values 1 | S. cerevisiae deletion strains, locus YKR091W, strain srl3, hits give low values 1.01 | S. cerevisiae deletion strains, locus YLL001W, strain dnm1, hits give low values 0.982 | S. cerevisiae deletion strains, locus YLL026W, hits give low values 0.997 | S. cerevisiae deletion strains, locus YLL041C, strain sdh2, hits give low values 1 | S. cerevisiae deletion strains, locus YLR027C, strain aat2, hits give low values 1 | S. cerevisiae deletion strains, locus YLR039C, strain RIC1, hits give low values 1.03 | S. cerevisiae deletion strains, locus YLR058C, strain SHM2, hits give low values 1.01 | S. cerevisiae deletion strains, locus YLR102C, strain apc9, hits give low values 0.994 | S. cerevisiae deletion strains, locus YLR113W, strain HOG1, hits give low values 0.996 | S. cerevisiae deletion strains, locus YLR221C, strain rsa3, hits give low values 0.993 | S. cerevisiae deletion strains, locus YLR258W, strain gsy2, hits give low values 0.987 | S. cerevisiae deletion strains, locus YLR262C, strain YPT6 (second series), hits give low values 0.991 | S. cerevisiae deletion strains, locus YLR262C, strain YPT6, hits give low values 1.05 | S. cerevisiae deletion strains, locus YLR268W, strain sec22, hits give low values 0.974 | S. cerevisiae deletion strains, locus YLR320W, strain mms22, hits give low values 0.985 | S. cerevisiae deletion strains, locus YLR330W, strain CHS5, hits give low values 1.01 | S. cerevisiae deletion strains, locus YLR342W, strain FKS1 (second series), hits give low values 0.985 | S. cerevisiae deletion strains, locus YLR342W, strain FKS1, hits give low values 0.999 | S. cerevisiae deletion strains, locus YLR357W, strain rsc2, hits give low values 1.01 | S. cerevisiae deletion strains, locus YLR370C, strain arc18, hits give low values 1 | S. cerevisiae deletion strains, locus YLR371W, strain rom2, hits give low values 1 | S. cerevisiae deletion strains, locus YLR384C, strain iki3, hits give low values 1 | S. cerevisiae deletion strains, locus YLR418C, strain cdc73, hits give low values 0.989 | S. cerevisiae deletion strains, locus YML016C, strain PPZ1, hits give low values 1.01 | S. cerevisiae deletion strains, locus YML032C, strain rad52, hits give low values 1 | S. cerevisiae deletion strains, locus YML120C, strain ndi1, hits give low values 1 | S. cerevisiae deletion strains, locus YML124C, strain tub3, hits give low values 0.994 | S. cerevisiae deletion strains, locus YMR058W, strain fet3, hits give low values 1.01 | S. cerevisiae deletion strains, locus YMR078C, strain ctf18, hits give low values 0.987 | S. cerevisiae deletion strains, locus YMR125W, strain sto1, hits give low values 1 | S. cerevisiae deletion strains, locus YMR129W, hits give low values 0.981 | S. cerevisiae deletion strains, locus YMR205C, strain PFK2, hits give low values 0.982 | S. cerevisiae deletion strains, locus YMR223W, strain ubp8, hits give low values 0.986 | S. cerevisiae deletion strains, locus YMR231W, strain pep5, hits give low values 1 | S. cerevisiae deletion strains, locus YMR263W, strain SAP30, hits give low values 1.01 and 0.995 | S. cerevisiae deletion strains, locus YMR307W, strain GAS1, hits give low values 1.04 | S. cerevisiae deletion strains, locus YNL067W, strain RPL9B, hits give low values 1.02 | S. cerevisiae deletion strains, locus YNL071W, strain lat1, hits give low values 0.998 | S. cerevisiae deletion strains, locus YNL128W, strain TEP1, hits give low values 1.02 | S. cerevisiae deletion strains, locus YNL153C, strain GIM3, hits give low values 1.02 and 0.974 | S. cerevisiae deletion strains, locus YNL175C, strain NOP13, hits give low values 1.02 | S. cerevisiae deletion strains, locus YNL183C, strain NPR1, hits give low values 0.919 | S. cerevisiae deletion strains, locus YNL197C, strain WHI3, hits give low values 1.02 | S. cerevisiae deletion strains, locus YNL209W, strain ssb2, hits give low values 0.997 | S. cerevisiae deletion strains, locus YNL224C, strain SQS1, hits give low values 1.02 | S. cerevisiae deletion strains, locus YNL233W, strain BNI4, hits give low values 1.02 | S. cerevisiae deletion strains, locus YNL248C, strain rpa49, hits give low values 0.994 | S. cerevisiae deletion strains, locus YNL250W, strain rad50, hits give low values 0.985 | S. cerevisiae deletion strains, locus YNL271C, strain bni1, hits give low values 0.981 | S. cerevisiae deletion strains, locus YNL298W, strain CLA4, hits give low values 0.99 | S. cerevisiae deletion strains, locus YNL307C, strain MCK1, hits give low values 0.993 | S. cerevisiae deletion strains, locus YNL322C, strain KRE1 (second series), hits give low values 0.996 | S. cerevisiae deletion strains, locus YNL322C, strain KRE1, hits give low values 1.02 | S. cerevisiae deletion strains, locus YNR049C, strain mso1, hits give low values 1 | S. cerevisiae deletion strains, locus YNR052C, strain pop2, hits give low values 0.989 | S. cerevisiae deletion strains, locus YOL006C, strain TOP1, hits give low values 1.02 | S. cerevisiae deletion strains, locus YOL012C, strain htz1 0.782 | S. cerevisiae deletion strains, locus YOL147C, strain pex11, hits give low values 0.991 | S. cerevisiae deletion strains, locus YOR001W, strain rrp6, hits give low values 0.99 | S. cerevisiae deletion strains, locus YOR061W, strain CKA2, hits give low values 1.02 | S. cerevisiae deletion strains, locus YOR069W, strain VPS5, hits give low values 1.01 | S. cerevisiae deletion strains, locus YOR070C, strain gyp1, hits give low values 0.999 | S. cerevisiae deletion strains, locus YOR080W, strain dia2, hits give low values 1.01 | S. cerevisiae deletion strains, locus YOR083W, strain WHI5 (second series), hits give low values 0.985 | S. cerevisiae deletion strains, locus YOR083W, strain WHI5, hits give low values 0.983 | S. cerevisiae deletion strains, locus YOR106W, strain vam3, hits give low values 0.986 | S. cerevisiae deletion strains, locus YOR136W, strain idh2, hits give low values 0.992 | S. cerevisiae deletion strains, locus YOR144C, strain elg1, hits give low values 0.99 | S. cerevisiae deletion strains, locus YOR184W, strain ser1, hits give low values 0.98 | S. cerevisiae deletion strains, locus YOR231W, strain MKK1, hits give low values 0.973 | S. cerevisiae deletion strains, locus YOR265W, strain rbl2, hits give low values 1 | S. cerevisiae deletion strains, locus YOR270C, strain vph1, hits give low values 0.993 | S. cerevisiae deletion strains, locus YOR290C, strain snf2, hits give low values 0.928 | S. cerevisiae deletion strains, locus YOR316C, strain cot1, hits give low values 0.989 | S. cerevisiae deletion strains, locus YPL051W, strain arl3, hits give low values 0.988 | S. cerevisiae deletion strains, locus YPL055C, strain LGE1, hits give low values 1.04 | S. cerevisiae deletion strains, locus YPL078C, strain atp4, hits give low values 0.983 | S. cerevisiae deletion strains, locus YPL106C, strain sse1, hits give low values 0.989 | S. cerevisiae deletion strains, locus YPL240C, strain hsp82, hits give low values 1.01 | S. cerevisiae deletion strains, locus YPL241C, strain CIN2, hits give low values 1.01 | S. cerevisiae deletion strains, locus YPL256C, strain CLN2, hits give low values 0.99 | S. cerevisiae deletion strains, locus YPR119W, strain clb2, hits give low values 0.988 | S. cerevisiae deletion strains, locus YPR141C, strain kar3, hits give low values 0.975 | S. cerevisiae deletion strains, locus YPR163C, strain tif3, hits give low values 0.984 | S. cerevisiae deletion strains, locus YPR167C, strain met16, hits give low values 0.987 | S. cerevisiae deletion strains, strain wtn01, hits give low values 0.97 | S. cerevisiae strains, strain wild type, hits give low values 1.01
